{
  "source": "PubChem BioAssay",
  "note": "Calls of active or inactive are those of the source. How the calls were made is not given here.",
  "data": [
    {"target": "Pantothenate synthetase (Mycobacterium tuberculosis (strain ATCC 25618 / H37Rv)) (UniProt P9WIL5)", "sequence (P9WIL5 whole entry, looked up)": "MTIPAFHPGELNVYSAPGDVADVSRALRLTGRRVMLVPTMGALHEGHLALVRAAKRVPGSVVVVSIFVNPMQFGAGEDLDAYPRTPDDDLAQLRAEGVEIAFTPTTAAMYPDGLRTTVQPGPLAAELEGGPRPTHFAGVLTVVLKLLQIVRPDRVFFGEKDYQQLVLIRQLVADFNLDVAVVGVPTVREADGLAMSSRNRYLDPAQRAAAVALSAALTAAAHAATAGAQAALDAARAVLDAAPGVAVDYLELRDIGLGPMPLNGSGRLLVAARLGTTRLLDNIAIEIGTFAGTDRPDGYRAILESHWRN", "assay": "Recombinant Mtb pantothenate synthetase (PanC) inhibitors, coupled enzyme, confirmatory (AID 375);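 further: 0% = full reaction with vehicle and 100% = no enzyme background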", "conditions": "coupled enzyme assay; at 10 µM, stronger effect = higher value", "values": [
      {"smiles": "COc1ccc(NC(=O)C(C)Oc2ccc(/C(C)=N\\O)cc2)cc1", "note": "(stereo not given)", "inhibition": "0% (inactive)"},
      {"smiles": "CN1CC[n+]2cnc3ccccc3c21", "inhibition": "1% (inactive)"},
      {"smiles": "Cn1c(SCc2ccc3c(c2)OCO3)nnc1-c1ccccc1", "inhibition": "0% (inactive)"},
      {"smiles": "Cc1ccc(SCC(=O)NCCN2C(=O)CSC2=O)c(C)c1", "inhibition": "0% (inactive)"},
      {"smiles": "COC(=O)c1c(C(=O)OC)n(CCCN)c2ccc(C)cc12", "inhibition": "9% (inactive)"},
      {"smiles": "Cc1csc2ncc(C(=O)N3CCc4ccccc43)c(=O)n12", "inhibition": "6% (inactive)"},
      {"smiles": "O=C(NCc1cccnc1)c1ccc2c(c1)OCO2", "inhibition": "0% (inactive)"},
      {"smiles": "OC(CN1CCOCC1)Cn1c(-c2cccc(Cl)c2)nc2ccccc21", "note": "(stereo not given)", "inhibition": "4% (inactive)"},
      {"smiles": "COc1cccc(OCCOCCN(C)CCO)c1", "inhibition": "2% (inactive)"},
      {"smiles": "CCOC(=O)C1=C(N)OC2=C(C(=O)CC(C)(C)C2)C1c1ccoc1", "note": "(stereo not given)", "inhibition": "0% (inactive)"},
      {"smiles": "COC(=O)Nc1ccc(NC(C)=O)cc1", "inhibition": "0% (inactive)"},
      {"smiles": "CN(c1cccc(NC(=O)COc2ccccc2)c1)S(C)(=O)=O", "inhibition": "6% (inactive)"},
      {"smiles": "c1ccc2c(c1)nc(NC1CCCCC1)c1nncn12", "inhibition": "0% (inactive)"},
      {"smiles": "CS(=O)(=O)N1CCC(C(=O)NCCC2=CCCCC2)CC1", "inhibition": "6% (inactive)"},
      {"smiles": "N#CCCCN1C(=O)C(O)(CC(=O)c2ccc3c(c2)OCCO3)c2ccccc21", "note": "(stereo not given)", "inhibition": "0% (inactive)"},
      {"smiles": "Cc1cc(NC(=O)CN2CCC(O)(c3cccc(F)c3)CC2)no1", "inhibition": "0% (inactive)"},
      {"smiles": "CC(C)Cc1cc(C(=O)Nc2c(F)cc(F)cc2Br)no1", "inhibition": "0% (inactive)"},
      {"smiles": "C/C=C/COC(=O)c1[nH]c2c(c1C)C(=O)CC(c1ccc(N(C)C)cc1)C2", "note": "(stereo not given)", "inhibition": "1% (inactive)"},
      {"smiles": "COc1cccc(N2CCN(CC(=O)Nc3nnc(-c4ccccc4)s3)CC2)c1", "inhibition": "3% (inactive)"},
      {"smiles": "C[C@@H]1C[C@H]2[C@@H]3C[C@H](F)C4=CC(=O)C=C[C@]4(C)[C@@]3(F)[C@@H](O)C[C@]2(C)[C@@]1(O)C(=O)CO", "inhibition": "0% (inactive)"},
      {"smiles": "CCSC1=C(C#N)C(c2ccccc2OC)CC(=O)N1", "note": "(stereo not given)", "inhibition": "4% (inactive)"},
      {"smiles": "Cc1ccc(CN2C(=O)CCC2C(=O)NCCCN2CCCC(C)C2)cc1", "note": "(stereo not given)", "inhibition": "1% (inactive)"},
      {"smiles": "CC12CN3CC(C)(CN(C1)C3c1ccc(Cl)cc1Cl)C2=O", "note": "(stereo not given)", "inhibition": "0% (inactive)"},
      {"smiles": "CCOC(=O)CSc1nnc(-c2cccnc2)n1Cc1ccccc1", "inhibition": "0% (inactive)"},
      {"smiles": "Cc1ccc(S(=O)(=O)N(C)Cc2cc3ccccc3[nH]c2=O)cc1", "inhibition": "0% (inactive)"},
      {"smiles": "COc1ccc(N2CCN(Cc3nc4c(c(=O)[nH]c(=O)n4C)n3CC(C)=O)CC2)cc1", "inhibition": "0% (inactive)"},
      {"smiles": "Cc1cc(C(F)(F)F)nc(NCc2cccnc2)n1", "inhibition": "0% (inactive)"},
      {"smiles": "O=C(CN1CCN(Cc2ccccc2F)C1=O)NCc1cccnc1", "inhibition": "0% (inactive)"},
      {"smiles": "COc1cc(C)nc(N2CCCC(C(=O)Nc3cccc(Cl)c3Cl)C2)n1", "note": "(stereo not given)", "inhibition": "0% (inactive)"},
      {"smiles": "O=C1NC(Cc2c[nH]c3ccccc23)C(=O)N1CCOc1ccccc1", "note": "(stereo not given)", "inhibition": "2% (inactive)"},
      {"smiles": "COc1ccc(-c2nc(SC)n(S(=O)(=O)c3ccccc3)n2)cc1", "inhibition": "0% (inactive)"},
      {"smiles": "O=C(NCc1cccnc1)c1ccccn1", "inhibition": "0% (inactive)"},
      {"smiles": "CCc1cccc(NC(=O)CCc2nc(-c3cccs3)no2)c1", "inhibition": "0% (inactive)"},
      {"smiles": "CN1CCN(C(=O)c2cnn3c(C(F)F)cc(C4CC4)nc23)CC1", "inhibition": "6% (inactive)"},
      {"smiles": "O=C1CCCc2nc(N3CCCCC3)sc21", "inhibition": "5% (inactive)"},
      {"smiles": "CCCSc1ccc2nc(NC(=O)OC)[nH]c2c1", "inhibition": "0% (inactive)"},
      {"smiles": "S=C(c1ccc(N2CCOCC2)cc1)N1CCCCC1", "inhibition": "2% (inactive)"},
      {"smiles": "CCOc1ccc(N(C)S(=O)(=O)c2ccc3[nH]cc(C(=O)NCC4CCCO4)c(=O)c3c2)cc1", "note": "(stereo not given)", "inhibition": "0% (inactive)"},
      {"smiles": "Cc1ccc(O)c(NC(=O)COc2cc(C)ccc2C)c1", "inhibition": "0% (inactive)"},
      {"smiles": "Cc1cc(C)c2cc(CN(CC3CCCO3)C(=O)NC3CCCCC3)c(=O)[nH]c2c1", "note": "(stereo not given)", "inhibition": "0% (inactive)"}
    ]}
  ]
}
